Compound activity as filed in PubChem BioAssay.
hNpr1 antagonist: blocks ANP-stimulated signaling of human Npr1 receptor; P16066; HEK293 hNpr1 GloSensor cGMP, ANP-stimulated luminescence; Potency, µM (titrated, usually from 46.3 µM), usual class: inhibitors; 1.6% of 76,000 active; AID 1347048; calls by dose curve; further: nearly all actives have a fitted effect of over 60% in size
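Compound pre-incubated 30 min at room temperature on GloSensor-loaded HEK293 cells stably carrying hNpr1 and the pGS-40F cGMP biosensor. Stimulation uses hNppA at 0.1 nM final; luminescence is taken at baseline and 20 min post-agonist.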
Luciferase inh: Photinus pyralis luciferase inhibition | P08659 | purified P. pyralis luciferase, luminescence, biochemical | Potency, µM (titrated, usually from 115 µM), hits mostly inhibitors | 2.5% of 76,000 active; further: nearly all actives have a fitted effect of over 65% in size
Target sequence (P08659 whole entry, looked up): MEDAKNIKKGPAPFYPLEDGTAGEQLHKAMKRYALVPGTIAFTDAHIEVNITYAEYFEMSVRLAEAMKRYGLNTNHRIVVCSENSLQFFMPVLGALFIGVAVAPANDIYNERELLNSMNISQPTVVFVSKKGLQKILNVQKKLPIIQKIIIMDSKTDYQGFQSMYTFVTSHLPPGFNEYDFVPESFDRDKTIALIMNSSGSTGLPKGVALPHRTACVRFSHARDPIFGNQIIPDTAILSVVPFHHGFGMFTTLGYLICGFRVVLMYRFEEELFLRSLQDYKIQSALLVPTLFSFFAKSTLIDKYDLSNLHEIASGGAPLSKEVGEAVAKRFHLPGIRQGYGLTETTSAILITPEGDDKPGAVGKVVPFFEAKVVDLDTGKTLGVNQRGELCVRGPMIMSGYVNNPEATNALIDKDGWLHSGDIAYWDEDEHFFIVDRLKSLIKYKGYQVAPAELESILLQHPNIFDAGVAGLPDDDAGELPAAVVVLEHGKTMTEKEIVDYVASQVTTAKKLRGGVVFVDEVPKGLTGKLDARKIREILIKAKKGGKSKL
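Inhibitors were tested against purified firefly luciferase in a biochemical, low-substrate format (both substrates at 10uM) and luminescence measured with a CCD imager.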
NIH3T3 tox: kills NIH 3T3 cells. NIH 3T3 viability, CellTiter-Glo ATP luminescence, 48-72 h. Potency, µM (highest dose often 96.7 µM), actives largely listed as inhibitors. 4.3% of 94,000 active; further: nearly all actives have a fitted effect of over 55% in size
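ATP-dependent luminescence (CellTiter-Glo) served as the viability signal for NIH 3T3 cells treated with compound for 48 or 72 hr at 37 °C.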
HEK293 tox: kills HEK 293 cells | 6.6% of 94,000 active | Potency, µM (top dose mostly 115 µM), actives largely listed as inhibitors | HEK 293 viability, ATP luminescence (CellTiter-Glo), 48-72 h | AID 1345083; further: nearly all actives have a fitted effect of over 60% in size
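Read-out: CellTiter-Glo ATP luminescence. Cells: HEK 293, 250 cells/well. Exposure: 48 or 72 hr, 37 degree Celsius.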
GPT2 inh: GPT2 alanine aminotransferase inhibition | 0.25% of 100,000 active | Potency, µM (doses to about 57.7 µM), actives largely listed as inhibitors | Q8TD30 | Recombinant GPT2, coupled pyruvate oxidase/HRP Amplex Red fluorescence; further: nearly all actives have a fitted effect of over 60% in size
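Recombinant GPT2 (10ng/uL) with 250uM a-KG and 2mM L-alanine, 30 min at room temperature, in HEPES pH 7.5 buffer. Pyruvate detected by pyruvate oxidase/HRP/Amplex Red fluorescence after 30 min in the dark; AOA (50uM) as positive control.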
Of the large screens only hits and unclear results are named; the others gave an inactive call. A selection: hits, their analogues and other compounds. The true share with any hit is near 10%. Unless noted, the call rests on the fitted dose curve; in most records, active means well fitted curve in the direction sought with a large enough effect; inconclusive means small, poorly fitted or top-dose-only effect, or another doubt; inactive means no such curve, though single readings can be large; an effect the other way counts as inactive or inconclusive.

Fc1ccccc1-c1cnc2n[nH]c(-c3ccc4c(c3)OCO4)c2n1	HEK293 tox inconclusive
C[C@@H](NS(=O)(=O)c1ccccc1)c1onc(-c2ccccc2)c1C(=O)O	none
Cc1ccccc1-c1[nH]nc2ncc(-c3ccccc3O)nc12	NIH3T3 tox inconclusive, HEK293 tox 63.1µM
COCC(=O)N1CCC2(CC1)NCCc1c2[nH]c2ccccc12	none
CC1(c2ccccc2)N(Cc2ccccc2F)C(=O)OC12CCN(Cc1cccnc1)CC2 (centres undefined)	NIH3T3 tox inconclusive, HEK293 tox inconclusive
O=C(NC1CCCc2c1[nH]c1c(Cl)cccc21)c1n[nH]c2c1CCC2 (centres undefined)	NIH3T3 tox 28.2µM, HEK293 tox inconclusive
Cc1ccc(NC(=O)N2CCc3c(C(=O)NC(C)C)cccc32)cc1	hNpr1 antagonist 0.56µM, Luciferase inh 0.32µM, NIH3T3 tox inconclusive, HEK293 tox inconclusive
O=C(c1ccco1)N1CCN(C2CCC3(CCNCC3)CC2)CC1	none
CC(C)C[C@@H]1N[C@H](C(=O)O)Cc2cn(CC3CCC3)c3cccc1c23	NIH3T3 tox 79.4µM, HEK293 tox 70.8µM, GPT2 inh inconclusive
COCC1(CNC(=O)c2cc(C)on2)C[C@@H](O)[C@@H](O)C1 (some centres undefined)	none
CC[C@H]1CN(S(=O)(=O)c2c(C)noc2C)CC[C@H]1CC(=O)NCc1cccc2ccccc12	NIH3T3 tox inconclusive, HEK293 tox 22.4µM
Cc1nn(-c2ccccc2)c2c1C(C(C)C)N(C1CCCN(C(=O)c3ccccc3F)C1)C2=O (centres undefined)	NIH3T3 tox inconclusive, HEK293 tox 35µM (no result: hNpr1 antagonist, Luciferase inh, GPT2 inh)
CC(C)(C)C(=O)N[C@H]1C[C@@H](Cc2cc(COc3ccccc3)on2)C1(C)C	NIH3T3 tox inconclusive, HEK293 tox inconclusive
COc1cccc(NC(=O)Cn2c(-c3cccc(Cl)c3)nc(C)c(CCO)c2=O)c1	NIH3T3 tox inconclusive, HEK293 tox 79.4µM
Cc1c(-c2ccc(F)cc2)[nH]c2ccc(CNCc3cnn(C)c3)cc12	Luciferase inh inconclusive, NIH3T3 tox 39.8µM, HEK293 tox 39.8µM
CC1=C[C@@H](CNC(=O)C2CCC2)[C@H](C(C)C)C[C@H]1Cc1nc2ccc(F)cc2[nH]1	hNpr1 antagonist inconclusive, NIH3T3 tox 40µM, HEK293 tox 28µM, GPT2 inh inconclusive
COc1ccc(NC(=O)c2c(C)nc3n2CCC(Nc2ccccc2C)C3)cn1 (centres undefined)	HEK293 tox inconclusive
O=C(c1ccccc1Cl)N1CCC2(CC1)CC(=O)N(c1ccccc1)c1ccccc1O2	NIH3T3 tox inconclusive, HEK293 tox 79.4µM
COC(=O)N1CCCN(c2nccc(Nc3ccc(C)cc3)n2)C1	NIH3T3 tox 35µM, HEK293 tox 50µM, GPT2 inh inconclusive (no result: hNpr1 antagonist, Luciferase inh)
O=C(Cc1ccccc1F)NC1CCN(c2cc(-c3cccs3)[nH]n2)C1 (centres undefined)	NIH3T3 tox inconclusive, HEK293 tox 15.8µM
O=C1[C@@H]2C[C@@H](CN2Cc2ccc(Cl)cc2)Oc2ccccc2N1Cc1ccccc1	hNpr1 antagonist inconclusive, NIH3T3 tox 31.6µM, HEK293 tox 63.1µM
CC(C)C[C@@H]1N[C@H](C(=O)NC2CC2)Cc2cn(Cc3nccn3C)c3cccc1c23	NIH3T3 tox inconclusive, HEK293 tox inconclusive
CN1C[C@@H](NC(=O)c2ccccn2)C[C@H]1c1nc(-c2ccc3ccccc3c2)no1	Luciferase inh 32µM, NIH3T3 tox inconclusive, HEK293 tox inconclusive
COCCn1cnc2ccc(Nc3ccc(C(F)(F)F)cc3)nc2c1=O	NIH3T3 tox inconclusive, HEK293 tox inconclusive
O=C(NC1CCCc2c1[nH]c1c(Cl)cccc21)c1ccncc1 (centres undefined)	none
COc1cc([C@H]2Oc3cc([C@H]4Oc5cc(O)cc(O)c5C(=O)[C@H]4O)ccc3O[C@H]2CO)ccc1O	GPT2 inh 12.2µM (no result: hNpr1 antagonist, Luciferase inh, NIH3T3 tox, HEK293 tox)
CC1=C[C@@H](CC#N)[C@H](C(C)C)C[C@H]1CC(=O)NC1CCCCC1	NIH3T3 tox inconclusive, HEK293 tox 89µM
C#CCN(C)C(=O)CC1COc2ccc(C(=O)NCCOC)cc2N1C (centres undefined)	none
CCc1nc2c(c(-c3ccc(O)cc3)n1)CCN(Cc1ccc(C(F)(F)F)cc1)CC2	hNpr1 antagonist inconclusive, NIH3T3 tox inconclusive, HEK293 tox 45µM, GPT2 inh inconclusive
